Results on 18 molecules are retold here after PubChem BioAssay.

A number with no mark means an inactive call. Activity calls are given as the source filed them. Unless noted, no stated cut-off is given here; in the data, active means inhibition above about 44%; inactive means the rest.

Test [1] concerns the target Nuclear receptor coactivator 3 (Homo sapiens) (UniProt Q9Y6Q9). In words: NCOA3 GAL4-fusion reporter inhibition – cell-based, luminescence, quadruplicate, confirmation (AID 588792;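 active means mean inhibition over 43.08%, the solvent-only control mean plus 3 SD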;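 further: 0% = DMSO treated cells and 100% = gossypol at 36 µM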). Particulars: HEK293 GAL4-SRC3 luciferase reporter, at 3.6 µM, stronger effect = higher value.
The subject of test [2] is transactivating tegument protein VP16 (Human herpesvirus 1), Gal4-VP16 luciferase reporter. Nature of the test: repression of VP16-driven luciferase reporter – cell-based, luminescence, high throughput, counter-screen for SRC3 inhibitor project (AID 588794; in the data active means inhibition above about 30%). To be noted: mammalian cells, at 3.6 µM, stronger effect = higher value. Background: Reporter assays use an easily measured gene product as a stand-in for the process of interest.

In test [3] the target is Nuclear receptor coactivator 1 (Homo sapiens) (UniProt Q15788). In words: NCOA1 GAL4-fusion reporter inhibition – cell-based, luminescence, quadruplicate, confirmation (AID 588820;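 active means mean inhibition above 46.68%, the untreated control wells mean plus 3 SD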;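 further: 0% = DMSO wells and 100% = gossypol 36 µM treated wells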). To be noted: HEK293 GAL4-SRC1 luciferase reporter, at 3.6 µM, stronger effect = higher value.
The nature of test [4]: repression of VP16-driven luciferase reporter – cell-based, luminescence, high throughput, counter-screen for SRC1 inhibitor project (AID 588824; in the data active means inhibition above about 25%). Particulars: cell-based VP16 transactivation luciferase luminescence; at 3.6 µM; stronger effect = higher value.
The nature of test [5]: StAR promoter reporter inhibitors, counter-screen for LRH-1 inverse agonist project, cell-based, luminescence, high throughput (AID 651611; in the data active means inhibition above about 28%). To be noted: StAR promoter luciferase reporter counterscreen, at 3.6 µM, stronger effect = higher value. For orientation: Counterscreens check selectivity or assay interference.
In test [6] the target is Nuclear receptor subfamily 5 group A member 2 (Homo sapiens) (UniProt O00482). In words: NR5A2 activity suppression in reporter cells – cell-based, luminescence, confirmation (AID 651613; in the data active means inhibition above about 42%;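 further: HEK293T cells co-transfected with LRH-1 and StAR promoter luciferase reporter; 0% = vehicle wells and 100% = parental cells lacking receptor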). Particulars: cell-based LRH-1 luciferase reporter, inverse agonism; at 3.6 µM; stronger effect = higher value.
For test [7], the target named is Steroidogenic factor 1 (Homo sapiens) (UniProt Q13285). Nature of the test: inverse agonism at SF1 nuclear receptor – cell-based, luminescence, high throughput, counter-screen for LRH-1 inverse agonist project (AID 651614).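 Further: cells cotransfected with StAR promoter reporter and SF1 expression vector; 0% = vehicle on cells with receptor and 100% = vehicle on cells lacking receptor.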 Particulars: cell-based SF1 luciferase reporter, at 3.6 µM, stronger effect = higher value.
A short description of test [8]: compounds suppressing VP16-driven luciferase signal – cell-based, luminescence, high throughput, counter-screen for LRH-1 inverse agonist project (AID 651615; in the data active means inhibition above about 33%). To be noted: Gal4-VP16 luciferase reporter cells, at 3.6 µM, stronger effect = higher value.

In general, inhibition refers to the drop in the measured response relative to a control, in per cent.

Nuclear receptor coactivator 3 (Homo sapiens), sequence (Q9Y6Q9 whole entry, looked up, the tested form may be a part): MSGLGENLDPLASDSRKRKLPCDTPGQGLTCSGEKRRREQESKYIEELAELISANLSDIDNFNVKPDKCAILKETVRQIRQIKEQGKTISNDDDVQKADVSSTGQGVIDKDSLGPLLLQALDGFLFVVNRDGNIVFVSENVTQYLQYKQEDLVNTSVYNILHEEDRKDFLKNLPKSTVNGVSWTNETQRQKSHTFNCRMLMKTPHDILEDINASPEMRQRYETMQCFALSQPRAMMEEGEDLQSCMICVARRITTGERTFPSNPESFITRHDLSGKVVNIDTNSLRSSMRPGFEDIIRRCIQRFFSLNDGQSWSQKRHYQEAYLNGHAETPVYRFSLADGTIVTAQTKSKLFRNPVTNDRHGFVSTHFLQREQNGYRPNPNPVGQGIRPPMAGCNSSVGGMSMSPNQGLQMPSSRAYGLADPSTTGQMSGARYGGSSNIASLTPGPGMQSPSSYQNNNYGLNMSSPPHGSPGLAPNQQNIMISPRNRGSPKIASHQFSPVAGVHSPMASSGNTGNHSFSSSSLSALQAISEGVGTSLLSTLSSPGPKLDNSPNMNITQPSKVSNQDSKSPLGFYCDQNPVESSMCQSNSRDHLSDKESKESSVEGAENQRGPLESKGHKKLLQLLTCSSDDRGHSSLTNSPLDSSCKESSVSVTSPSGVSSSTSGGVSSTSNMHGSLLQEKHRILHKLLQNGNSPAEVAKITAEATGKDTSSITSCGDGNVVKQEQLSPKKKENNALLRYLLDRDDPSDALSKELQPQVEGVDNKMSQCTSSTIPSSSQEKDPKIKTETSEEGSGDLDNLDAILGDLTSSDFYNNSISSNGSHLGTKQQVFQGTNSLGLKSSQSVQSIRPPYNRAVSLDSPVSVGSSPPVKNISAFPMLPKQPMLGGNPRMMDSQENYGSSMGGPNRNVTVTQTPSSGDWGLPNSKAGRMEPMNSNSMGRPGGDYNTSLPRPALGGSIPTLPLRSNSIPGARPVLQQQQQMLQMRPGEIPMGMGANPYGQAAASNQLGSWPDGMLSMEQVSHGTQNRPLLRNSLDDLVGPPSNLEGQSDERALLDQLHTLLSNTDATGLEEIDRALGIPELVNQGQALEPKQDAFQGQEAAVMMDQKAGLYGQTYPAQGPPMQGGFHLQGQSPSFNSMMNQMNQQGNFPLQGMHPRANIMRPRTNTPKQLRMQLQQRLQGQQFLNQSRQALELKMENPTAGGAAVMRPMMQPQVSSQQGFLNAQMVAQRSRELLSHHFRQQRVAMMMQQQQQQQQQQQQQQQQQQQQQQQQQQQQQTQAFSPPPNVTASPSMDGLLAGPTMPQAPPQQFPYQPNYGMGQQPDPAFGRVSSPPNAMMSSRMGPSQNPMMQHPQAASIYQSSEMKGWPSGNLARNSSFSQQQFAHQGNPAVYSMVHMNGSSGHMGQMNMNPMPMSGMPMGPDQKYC
Nuclear receptor subfamily 5 group A member 2 (Homo sapiens), sequence (O00482 whole entry, looked up): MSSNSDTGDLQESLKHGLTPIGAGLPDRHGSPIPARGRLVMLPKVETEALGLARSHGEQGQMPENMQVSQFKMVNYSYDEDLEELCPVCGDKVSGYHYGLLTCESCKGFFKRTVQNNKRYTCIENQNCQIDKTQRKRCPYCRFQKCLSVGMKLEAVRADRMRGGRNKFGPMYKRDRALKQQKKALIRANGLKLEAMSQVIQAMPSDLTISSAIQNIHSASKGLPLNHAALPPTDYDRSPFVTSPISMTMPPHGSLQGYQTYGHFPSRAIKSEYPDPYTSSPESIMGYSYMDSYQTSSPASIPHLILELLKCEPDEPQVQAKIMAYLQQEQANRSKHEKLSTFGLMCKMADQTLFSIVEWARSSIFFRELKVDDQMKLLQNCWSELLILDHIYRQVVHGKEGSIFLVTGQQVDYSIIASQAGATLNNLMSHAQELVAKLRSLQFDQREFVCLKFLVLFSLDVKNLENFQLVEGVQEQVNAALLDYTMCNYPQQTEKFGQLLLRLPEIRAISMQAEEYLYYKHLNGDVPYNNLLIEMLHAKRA
Nuclear receptor coactivator 1 (Homo sapiens), sequence (Q15788 whole entry, looked up, the tested form may be a part): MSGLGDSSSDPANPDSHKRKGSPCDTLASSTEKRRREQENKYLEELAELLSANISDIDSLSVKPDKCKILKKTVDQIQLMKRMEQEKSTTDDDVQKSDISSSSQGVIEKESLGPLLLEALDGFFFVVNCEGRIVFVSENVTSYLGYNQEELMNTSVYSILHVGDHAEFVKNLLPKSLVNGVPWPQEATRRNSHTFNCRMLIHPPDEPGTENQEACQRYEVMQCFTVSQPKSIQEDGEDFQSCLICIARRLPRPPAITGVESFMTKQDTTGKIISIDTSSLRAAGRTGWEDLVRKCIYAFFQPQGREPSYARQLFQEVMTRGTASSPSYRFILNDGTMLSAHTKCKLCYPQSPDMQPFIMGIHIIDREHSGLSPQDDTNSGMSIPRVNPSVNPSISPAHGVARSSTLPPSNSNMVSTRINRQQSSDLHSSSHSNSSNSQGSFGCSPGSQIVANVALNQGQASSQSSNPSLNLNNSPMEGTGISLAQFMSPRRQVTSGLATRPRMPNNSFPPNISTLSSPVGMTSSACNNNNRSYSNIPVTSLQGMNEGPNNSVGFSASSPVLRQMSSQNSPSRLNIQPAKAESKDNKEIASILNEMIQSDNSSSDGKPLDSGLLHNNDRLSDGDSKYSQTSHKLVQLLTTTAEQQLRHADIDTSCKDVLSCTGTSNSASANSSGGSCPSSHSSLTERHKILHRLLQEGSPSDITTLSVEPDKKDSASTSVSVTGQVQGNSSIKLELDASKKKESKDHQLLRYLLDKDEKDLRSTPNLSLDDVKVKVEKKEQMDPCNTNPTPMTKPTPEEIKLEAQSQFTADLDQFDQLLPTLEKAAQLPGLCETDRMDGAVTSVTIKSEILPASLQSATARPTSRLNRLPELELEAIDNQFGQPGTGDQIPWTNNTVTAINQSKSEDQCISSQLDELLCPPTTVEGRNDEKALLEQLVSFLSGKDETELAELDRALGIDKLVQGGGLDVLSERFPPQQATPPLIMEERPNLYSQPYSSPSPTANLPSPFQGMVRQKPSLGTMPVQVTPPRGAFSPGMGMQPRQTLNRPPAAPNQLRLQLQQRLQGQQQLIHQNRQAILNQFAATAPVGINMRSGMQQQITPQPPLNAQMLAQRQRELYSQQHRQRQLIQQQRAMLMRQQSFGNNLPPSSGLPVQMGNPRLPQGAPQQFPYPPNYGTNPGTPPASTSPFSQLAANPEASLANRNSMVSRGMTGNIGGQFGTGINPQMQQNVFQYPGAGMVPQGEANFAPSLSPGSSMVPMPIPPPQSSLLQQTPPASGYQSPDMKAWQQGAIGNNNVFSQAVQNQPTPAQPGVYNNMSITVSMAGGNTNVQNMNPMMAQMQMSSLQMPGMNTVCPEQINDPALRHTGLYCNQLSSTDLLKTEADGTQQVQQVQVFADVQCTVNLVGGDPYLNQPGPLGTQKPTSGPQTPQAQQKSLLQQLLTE
Steroidogenic factor 1 (Homo sapiens), sequence (Q13285 whole entry, looked up, the tested form may be a part): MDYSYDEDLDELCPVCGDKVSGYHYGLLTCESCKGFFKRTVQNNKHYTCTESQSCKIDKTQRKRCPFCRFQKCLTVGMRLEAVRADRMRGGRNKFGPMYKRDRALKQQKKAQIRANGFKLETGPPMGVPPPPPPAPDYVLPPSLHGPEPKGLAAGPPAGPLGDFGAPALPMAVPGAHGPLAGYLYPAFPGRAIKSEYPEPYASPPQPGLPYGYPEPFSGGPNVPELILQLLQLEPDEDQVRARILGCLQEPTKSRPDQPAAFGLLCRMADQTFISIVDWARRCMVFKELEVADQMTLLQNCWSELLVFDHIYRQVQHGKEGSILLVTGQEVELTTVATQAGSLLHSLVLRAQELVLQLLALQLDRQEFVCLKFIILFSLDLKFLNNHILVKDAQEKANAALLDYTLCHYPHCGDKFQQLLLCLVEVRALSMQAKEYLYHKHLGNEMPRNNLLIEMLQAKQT

In the case of `CC[n+]1c(/C=C2\Sc3ccccc3N2C)ccc2cccc(C)c21`, the inhibition in test [1] is 47.9% (active); in test [2], 68% (active); in test [3], 36.2%; in test [4], 79.5% (active); in test [5], 76.7% (active); in test [6] it was 109% (active). The inhibition in test [7] is 91.6% (active); in test [8] it was 87% (active).

As to `O=[N+]([O-])c1ccc(Sc2cccc[n+]2[O-])c2nonc12`, the inhibition in test [1] is 98.7% (active); in test [2] it was 95.4% (active); in test [3], 91.7% (active); in test [4], 93.3% (active); in test [5], 98.1% (active); in test [6], 111% (active). In addition, the inhibition in test [7] was 99.2% (active); in test [8], 98.9% (active).

`COc1cc(NS(C)(=O)=O)ccc1Nc1c2ccccc2nc2ccccc12`: the inhibition was 63.6% (active) in test [1]; -6.87% in test [2]; 61.1% (active) in test [3]; -3.17% in test [4]; 46.6% (active) in test [5]; 108% (active) in test [6]. For the same molecule, the inhibition was 52% (active) in test [7] and 78.8% (active) in test [8].

For `Oc1cccc2cc(Nc3ccccc3)cnc12`, the inhibition in test [1] is 60.4% (active); in test [2], 63.3% (active); in test [3], 25.3%; in test [4], 70.1% (active); in test [5], 65.5% (active); in test [6], 99.5% (active). The inhibition is 84.8% (active) in test [7] and 88% (active) in test [8].

In the case of `c1ccc(-c2cccc(-c3ccccn3)n2)nc1`, the inhibition in test [1] was 75.8% (active); in test [2], 39.9% (active); in test [3] it was 56.6% (active); in test [4] it was 32% (active); in test [5], 82.3% (active); in test [6], 96.7% (active). The inhibition in test [7] is 71.8% (active); in test [8], 41.8% (active).

As to `COc1ccccc1-n1cc([C@@H]2C[C@H]3CN(c4ccccc4)C(=O)[C@]34CCCN24)cn1`, the inhibition is 53.1% (active) in test [1]; 38% (active) in test [2]; 26.6% in test [3]; 47.4% (active) in test [4]; 36.2% (active) in test [5]; 57.8% (active) in test [6]. Besides, the values for the inhibition in test [7] and in test [8] were 19.5% and 69.6% (active), respectively.

On to `COc1ccc(C2=Nn3c([n+](C)c4ccccc43)SC2)cc1`, for which the inhibition is 45.3% (active) in test [1]; 68.3% (active) in test [2]; 21.8% in test [3]; 66.5% (active) in test [4]; 59.1% (active) in test [5]; 95.7% (active) in test [6]. For the same molecule, the inhibition in test [7] is 86.5% (active); in test [8], 78.7% (active).

Regarding `CCN(CC)c1ccc(/C=C/c2cccc[n+]2C)c(OC)c1`, the inhibition is 48.1% (active) in test [1]; 75% (active) in test [2]; 52.2% (active) in test [3]; 77.1% (active) in test [4]; 73.3% (active) in test [5]; 106% (active) in test [6]. For the same molecule, the inhibition was 91.8% (active) in test [7] and 85.7% (active) in test [8].

Consider `O=C(NC(Nc1nc2ccc([N+](=O)[O-])cc2s1)(C(F)(F)F)C(F)(F)F)c1ccccc1Cl`, for which the inhibition in test [1] is 65.5% (active); in test [2], 86.2% (active); in test [3] it was 27.1%; in test [4] it was 86% (active); in test [5], 82.2% (active); in test [6] it was 103% (active). Moreover, the figures for the inhibition in test [7] and in test [8] were 93.4% (active) and 89.8% (active), respectively.

Turning to `CCN(CC)c1ccc(C(NC(=O)C(C)C)c2ccc3cccnc3c2O)cc1` (centres undefined), the inhibition in test [1] is 55.9% (active); in test [2] it was 56% (active); in test [3], 78.3% (active); in test [4] it was 66.5% (active); in test [5], 86.3% (active); in test [6], 103% (active). Further, the results for the inhibition in test [7] and in test [8] were 90% (active) and 84.9% (active), respectively.

Regarding `Cc1cccc2cc(-c3ccccc3)c(-c3ccccc3)c[n+]12`, the inhibition was 4.1% in test [1]; 37% (active) in test [2]; 5.14% in test [3]; 40.4% (active) in test [4]; 18.2% in test [5]; 106% (active) in test [6]. The inhibition in test [7] was 63.2% (active); in test [8], 81.7% (active).

In the case of `CCc1nc(N)nc(N)c1-c1ccc(N(C)Cc2ccccc2)c([N+](=O)[O-])c1`, the inhibition is 63.5% (active) in test [1]; 54.7% (active) in test [2]; 69.4% (active) in test [3]; 60.4% (active) in test [4]; 71.8% (active) in test [5]; 69.6% (active) in test [6]. For the same molecule, the inhibition in test [7] was 65.9% (active); in test [8], 64.1% (active).

With `CCn1c(C)cc(C(=O)COC(=O)c2ccccc2[N+](=O)[O-])c1C`, the inhibition is 92.9% (active) in test [1]; 90.4% (active) in test [2]; 86.8% (active) in test [3]; 86.1% (active) in test [4]; 83.5% (active) in test [5]; 83.8% (active) in test [6]. The values for the inhibition in test [7] and in test [8] were 83.6% (active) and 81.4% (active), respectively.

Consider `CN(Cc1cnc2nc(N)nc(N)c2n1)c1ccc(C(=O)NC(CCC(=O)O)C(=O)O)cc1` (centres undefined), for which the inhibition in test [1] was 66.2% (active); in test [2], 22%; in test [3], 52.3% (active); in test [4], 10.5%; in test [5] it was 76.1% (active); in test [6] it was 50.5% (active). Moreover, the inhibition in test [7] is 46.2% (active); in test [8], 19.9%.

Turning to `CC[n+]1c(/C=C/N(C)c2ccccc2)oc2ccccc21`, the inhibition was 34.7% in test [1]; 55.8% (active) in test [2]; 16.9% in test [3]; 55.2% (active) in test [4]; 31.9% (active) in test [5]; 82% (active) in test [6]. The inhibition in test [7] was 69% (active); in test [8], 73.2% (active).

On to `CC(C)CC[n+]1ccccc1/C=C/c1ccc(N(C)C)cc1`, for which the inhibition in test [1] is 60.5% (active); in test [2], 79.3% (active); in test [3], 54.6% (active); in test [4], 79.3% (active); in test [5], 64.3% (active); in test [6], 105% (active). The inhibition in test [7] is 90.4% (active); in test [8], 87.1% (active).

Turning to `COc1ccc(C)cc1NC(=O)c1nnn(Cc2cccc(C(F)(F)F)c2)c1N`, the inhibition in test [1] was 10.7%; in test [2], 41.8% (active); in test [3], 27.5%; in test [4], 53.3% (active); in test [5], 39.6% (active); in test [6], 56.2% (active). The inhibition in test [7] is 57.3% (active); in test [8], 60.3% (active).

For the molecule `COC(=O)C1=C(CN2CCCc3ccccc32)NC(=O)NC1c1ccc(F)cc1` (centres undefined), the inhibition was 65.7% (active) in test [1]; 32.3% (active) in test [2]; 60% (active) in test [3]; 34.7% (active) in test [4]; 71.5% (active) in test [5]; 17% in test [6]. Further, the inhibition in test [7] is 63.3% (active); in test [8] it was 4.51%.
